# In the supplement of paper PMC11001985:
# Compound: C#CCNC(=O)CCSSCCC(=O)NCCc1ccc(C=O)c(C=O)c1
# Assay: lysine labeling ratio R10:1 (500 µM / 50 µM probe), SILAC-ABPP in living cells; higher = lower intrinsic lysine reactivity toward the probe, active = 2 or less
# Conditions: HeLa; probe concentrations 500 vs 50 µM
# In short: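 Forward and reverse SILAC label swaps were used with living light and heavy HeLa cells in PBS at room temperature, which were given an alkyne-tagged, disulfide-linked lysine probe at 50 µM or 500 µM. R is the per-lysine filtered median high-probe/low-probe MS1 peptide ratio, with the median then taken across both swap directions. Values are limited to 20.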
# Chain of UniProt P38646 (P38646 whole entry): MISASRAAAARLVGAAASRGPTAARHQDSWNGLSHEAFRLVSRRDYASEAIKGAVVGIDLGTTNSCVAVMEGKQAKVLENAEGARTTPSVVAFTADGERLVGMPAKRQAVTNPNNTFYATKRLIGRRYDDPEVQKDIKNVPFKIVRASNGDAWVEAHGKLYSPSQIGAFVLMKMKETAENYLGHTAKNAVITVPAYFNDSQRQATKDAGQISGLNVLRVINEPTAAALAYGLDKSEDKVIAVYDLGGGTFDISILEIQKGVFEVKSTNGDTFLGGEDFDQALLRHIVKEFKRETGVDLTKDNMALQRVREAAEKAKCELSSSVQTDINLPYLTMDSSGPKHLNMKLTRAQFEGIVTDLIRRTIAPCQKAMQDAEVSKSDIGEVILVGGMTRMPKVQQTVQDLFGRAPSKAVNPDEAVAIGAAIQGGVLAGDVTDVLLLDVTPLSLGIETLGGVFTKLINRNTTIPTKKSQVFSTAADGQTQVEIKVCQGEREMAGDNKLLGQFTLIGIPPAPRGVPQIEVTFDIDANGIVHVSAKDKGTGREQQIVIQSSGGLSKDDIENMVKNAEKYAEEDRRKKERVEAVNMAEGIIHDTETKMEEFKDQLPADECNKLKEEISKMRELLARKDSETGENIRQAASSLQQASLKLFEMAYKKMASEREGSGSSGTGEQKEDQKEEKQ
# Chain of UniProt Q13813 (Q13813 whole entry): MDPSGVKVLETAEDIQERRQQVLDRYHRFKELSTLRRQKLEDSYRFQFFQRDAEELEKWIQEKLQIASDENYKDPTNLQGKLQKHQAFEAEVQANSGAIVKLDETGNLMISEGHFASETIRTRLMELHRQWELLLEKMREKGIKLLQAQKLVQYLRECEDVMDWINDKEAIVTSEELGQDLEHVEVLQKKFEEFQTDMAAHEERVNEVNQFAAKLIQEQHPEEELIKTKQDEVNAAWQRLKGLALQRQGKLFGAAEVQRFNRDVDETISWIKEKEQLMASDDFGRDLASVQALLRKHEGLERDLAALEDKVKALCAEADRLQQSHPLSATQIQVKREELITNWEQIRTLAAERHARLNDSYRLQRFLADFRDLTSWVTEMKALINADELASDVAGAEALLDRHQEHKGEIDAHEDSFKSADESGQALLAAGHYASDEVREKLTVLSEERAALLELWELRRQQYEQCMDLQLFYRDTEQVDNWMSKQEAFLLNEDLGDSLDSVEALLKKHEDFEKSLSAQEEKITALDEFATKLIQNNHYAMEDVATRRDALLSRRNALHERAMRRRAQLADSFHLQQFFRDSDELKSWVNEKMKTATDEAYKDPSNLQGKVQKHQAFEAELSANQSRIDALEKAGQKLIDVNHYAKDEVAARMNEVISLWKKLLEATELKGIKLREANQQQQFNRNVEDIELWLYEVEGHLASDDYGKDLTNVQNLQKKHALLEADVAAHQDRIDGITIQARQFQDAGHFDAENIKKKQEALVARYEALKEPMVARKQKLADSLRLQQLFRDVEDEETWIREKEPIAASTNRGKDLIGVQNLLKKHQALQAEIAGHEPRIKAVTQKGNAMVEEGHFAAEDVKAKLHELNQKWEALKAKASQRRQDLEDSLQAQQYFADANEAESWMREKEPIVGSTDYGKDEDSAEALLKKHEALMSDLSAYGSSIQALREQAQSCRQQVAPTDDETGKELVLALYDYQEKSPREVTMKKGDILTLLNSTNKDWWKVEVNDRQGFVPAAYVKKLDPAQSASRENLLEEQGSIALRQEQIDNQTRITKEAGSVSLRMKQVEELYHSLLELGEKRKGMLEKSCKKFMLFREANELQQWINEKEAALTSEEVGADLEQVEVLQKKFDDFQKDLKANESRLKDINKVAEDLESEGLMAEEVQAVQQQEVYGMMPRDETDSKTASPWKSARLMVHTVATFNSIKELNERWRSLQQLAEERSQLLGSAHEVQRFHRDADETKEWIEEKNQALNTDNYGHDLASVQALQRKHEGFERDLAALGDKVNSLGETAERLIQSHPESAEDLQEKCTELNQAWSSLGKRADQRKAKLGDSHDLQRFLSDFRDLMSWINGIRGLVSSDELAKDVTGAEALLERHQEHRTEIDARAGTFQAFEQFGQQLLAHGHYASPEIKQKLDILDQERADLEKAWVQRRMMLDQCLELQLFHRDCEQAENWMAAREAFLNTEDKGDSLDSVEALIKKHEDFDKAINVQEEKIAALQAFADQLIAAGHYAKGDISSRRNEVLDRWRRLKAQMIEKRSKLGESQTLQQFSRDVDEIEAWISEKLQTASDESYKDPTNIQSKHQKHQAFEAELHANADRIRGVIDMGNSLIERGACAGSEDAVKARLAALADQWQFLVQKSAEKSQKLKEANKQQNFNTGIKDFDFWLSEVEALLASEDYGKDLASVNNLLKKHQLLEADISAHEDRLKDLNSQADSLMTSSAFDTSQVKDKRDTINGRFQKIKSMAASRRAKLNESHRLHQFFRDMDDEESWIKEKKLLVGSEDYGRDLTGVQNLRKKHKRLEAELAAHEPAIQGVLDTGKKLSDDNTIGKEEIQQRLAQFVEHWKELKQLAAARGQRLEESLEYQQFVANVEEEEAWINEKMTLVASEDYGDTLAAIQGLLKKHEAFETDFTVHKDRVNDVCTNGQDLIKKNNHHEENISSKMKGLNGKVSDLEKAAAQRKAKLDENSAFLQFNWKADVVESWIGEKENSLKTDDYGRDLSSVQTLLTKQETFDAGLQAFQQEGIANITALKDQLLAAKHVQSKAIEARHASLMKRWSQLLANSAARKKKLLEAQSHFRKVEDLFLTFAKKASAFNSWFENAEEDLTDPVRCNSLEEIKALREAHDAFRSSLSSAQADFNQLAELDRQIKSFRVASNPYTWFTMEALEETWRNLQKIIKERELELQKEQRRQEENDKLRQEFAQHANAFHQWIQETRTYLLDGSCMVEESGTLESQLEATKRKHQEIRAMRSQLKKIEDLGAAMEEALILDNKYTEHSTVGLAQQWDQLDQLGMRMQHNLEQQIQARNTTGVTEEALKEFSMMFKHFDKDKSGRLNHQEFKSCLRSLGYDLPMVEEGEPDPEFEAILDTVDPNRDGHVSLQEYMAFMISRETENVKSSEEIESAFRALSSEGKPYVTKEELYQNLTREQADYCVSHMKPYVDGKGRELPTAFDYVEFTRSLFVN
# Chain of UniProt O43707 (O43707 whole entry): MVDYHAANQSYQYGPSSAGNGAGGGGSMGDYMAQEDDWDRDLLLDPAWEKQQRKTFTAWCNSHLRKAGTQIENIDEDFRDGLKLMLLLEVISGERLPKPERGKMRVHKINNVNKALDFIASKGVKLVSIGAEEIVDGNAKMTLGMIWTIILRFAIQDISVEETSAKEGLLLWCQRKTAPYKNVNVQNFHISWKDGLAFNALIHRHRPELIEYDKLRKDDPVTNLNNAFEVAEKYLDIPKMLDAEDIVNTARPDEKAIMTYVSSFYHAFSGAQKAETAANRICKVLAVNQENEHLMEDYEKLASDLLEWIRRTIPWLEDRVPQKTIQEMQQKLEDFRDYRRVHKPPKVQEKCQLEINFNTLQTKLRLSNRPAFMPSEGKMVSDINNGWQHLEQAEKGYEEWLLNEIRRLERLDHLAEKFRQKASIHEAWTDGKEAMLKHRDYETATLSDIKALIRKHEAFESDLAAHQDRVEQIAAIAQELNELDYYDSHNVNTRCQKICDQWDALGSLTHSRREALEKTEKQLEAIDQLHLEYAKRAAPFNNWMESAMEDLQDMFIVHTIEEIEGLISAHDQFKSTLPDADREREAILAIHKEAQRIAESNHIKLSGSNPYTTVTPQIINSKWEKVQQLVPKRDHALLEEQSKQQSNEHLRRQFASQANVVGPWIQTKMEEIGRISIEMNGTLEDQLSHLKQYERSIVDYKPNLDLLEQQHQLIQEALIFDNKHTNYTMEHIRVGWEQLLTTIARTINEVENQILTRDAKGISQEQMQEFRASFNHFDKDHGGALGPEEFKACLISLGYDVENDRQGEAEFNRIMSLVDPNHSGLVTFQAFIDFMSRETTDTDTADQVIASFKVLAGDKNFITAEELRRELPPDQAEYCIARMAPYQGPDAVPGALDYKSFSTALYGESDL
# Chain of UniProt Q96J84 (Q96J84 whole entry): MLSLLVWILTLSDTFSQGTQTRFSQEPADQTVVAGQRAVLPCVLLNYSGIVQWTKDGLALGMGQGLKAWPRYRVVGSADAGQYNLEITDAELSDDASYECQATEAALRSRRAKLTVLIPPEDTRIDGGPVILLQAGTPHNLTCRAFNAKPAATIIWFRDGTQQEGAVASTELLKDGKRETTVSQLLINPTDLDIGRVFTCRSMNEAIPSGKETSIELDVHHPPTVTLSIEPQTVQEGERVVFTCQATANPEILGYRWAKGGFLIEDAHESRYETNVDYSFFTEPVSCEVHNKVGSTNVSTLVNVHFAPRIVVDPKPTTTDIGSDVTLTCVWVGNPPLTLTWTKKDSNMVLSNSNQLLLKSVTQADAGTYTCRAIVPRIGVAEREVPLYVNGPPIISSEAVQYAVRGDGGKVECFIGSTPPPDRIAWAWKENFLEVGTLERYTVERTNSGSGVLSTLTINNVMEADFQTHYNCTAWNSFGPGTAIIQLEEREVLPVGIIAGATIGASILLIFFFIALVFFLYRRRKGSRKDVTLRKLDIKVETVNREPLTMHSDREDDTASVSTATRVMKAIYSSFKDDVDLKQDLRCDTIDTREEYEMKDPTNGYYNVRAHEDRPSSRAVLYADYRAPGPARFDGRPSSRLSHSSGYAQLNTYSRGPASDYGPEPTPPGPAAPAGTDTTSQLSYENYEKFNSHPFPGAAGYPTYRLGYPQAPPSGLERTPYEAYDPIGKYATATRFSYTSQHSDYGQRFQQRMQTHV
# Chain of UniProt P49720 (P49720 whole entry): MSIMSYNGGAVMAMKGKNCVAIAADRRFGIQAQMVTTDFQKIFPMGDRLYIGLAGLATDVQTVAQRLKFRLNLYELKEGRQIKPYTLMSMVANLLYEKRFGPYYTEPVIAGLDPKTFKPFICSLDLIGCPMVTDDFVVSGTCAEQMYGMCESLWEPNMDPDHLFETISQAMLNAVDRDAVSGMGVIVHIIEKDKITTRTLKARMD
row,Target,lysine labeling ratio R10:1
1,PLS3 (lysine site: K335) (UniProt P13797),0.765 (active)
2,ITGA6 (lysine site: K986) (UniProt P23229),1.78 (active)
3,SPTAN1 (lysine site: K1759) (UniProt Q13813),4.65 (inactive)
4,AHNAK (lysine site: K128) (UniProt Q09666),1.37 (active)
5,ACTN4 (lysine site: K331) (UniProt O43707),1.71 (active)
6,FAT1 (lysine site: K894) (UniProt Q14517),2.53 (inactive)
7,UniProt P25705 (lysine site: K167),2.05 (inactive)
8,NOTCH1 (lysine site: K185) (UniProt P46531),1.8 (active)
9,HSPA9 (lysine site: K394) (UniProt P38646),3.32 (inactive)
10,NEGR1 (lysine site: K52) (UniProt Q7Z3B1),4.69 (inactive)
11,LAMC1 (lysine site: K1355) (UniProt P11047),1.67 (active)
12,UniProt P49720 (lysine site: K77),2.88 (inactive)
13,TCP1 (lysine site: K400) (UniProt P17987),2.68 (inactive)
14,EDIL3 (lysine site: K263) (UniProt O43854),2.69 (inactive)
15,L1CAM (lysine site: K180) (UniProt P32004),1.59 (active)
16,LMO7 (lysine site: K1455) (UniProt Q8WWI1),1.37 (active)
17,UniProt Q15223 (lysine site: K190),1.25 (active)
18,SPTAN1 (lysine site: K250) (UniProt Q13813),1.09 (active)
19,ARL6IP5 (lysine site: K158) (UniProt O75915),2.7 (inactive)
20,FRAS1 (lysine site: K263) (UniProt Q86XX4),1.46 (active)

row,Target,lysine labeling ratio R10:1
1,NRP1 (lysine site: K231) (UniProt O14786),5.85 (inactive)
2,UniProt Q15149 (lysine site: K1833),2.22 (inactive)
3,FAT1 (lysine site: K369) (UniProt Q14517),1.01 (active)
4,UniProt P62829 (lysine site: K75),4.96 (inactive)
5,A2M (lysine site: K115) (UniProt P01023),0.757 (active)
6,CD46 (lysine site: K224) (UniProt P15529),6.48 (inactive)
7,LDLR (lysine site: K783) (UniProt P01130),3.22 (inactive)
8,ITGAV (lysine site: K134) (UniProt P06756),2.96 (inactive)
9,JUP (lysine site: K656) (UniProt P14923),0.972 (active)
10,KTN1 (lysine site: K543) (UniProt Q86UP2),5.74 (inactive)
11,MAN1B1 (lysine site: K354) (UniProt Q9UKM7),2.81 (inactive)
12,KIRREL (lysine site: K113) (UniProt Q96J84),2.15 (inactive)
13,PTPRJ (lysine site: K876) (UniProt Q12913),3.12 (inactive)
14,CLMP (lysine site: K172) (UniProt Q9H6B4),4.28 (inactive)
15,HSPA9 (lysine site: K143) (UniProt P38646),2.54 (inactive)
16,LAMB1 (lysine site: K1368) (UniProt P07942),1.59 (active)
17,IGSF3 (lysine site: K279) (UniProt O75054),2.5 (inactive)
18,UniProt Q9BS26 (lysine site: K130),2.57 (inactive)
19,UniProt Q15149 (lysine site: K567),14.2 (inactive)
20,FRAS1 (lysine site: K2523) (UniProt Q86XX4),2.03 (inactive)
